Activity calls are given as the source filed them.

Assay [1] relates to Human papillomavirus type 1a protein E7 (residues 44-93). As to the kind of experiment: small molecules binding HPV E7 44-93 – biochemical, small-molecule microarray, residues 44-93, 635 nm fluorescence, primary screen (AID 1108).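 Further: E7 fragment applied at 1 µg/mL in TBST for 1 h at 4 C; score combines spot fluorescence with its signal to noise ratio.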 The note with it: fluorescence 635 nm, higher = more signal.
Assay [2] can be described thus: hepatitis C replication reporter changes, two-sided – Huh7 cells, luciferase reporter, HCV replication inhibitor project, primary screen (AID 1109).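 Further: huh7 hepatoma cells harbouring a luciferase neomycin HCV replicon reporter; luciferase luminescence as measure of HCV replicon replication; test concentration not given here.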 The note with it: Huh7 HCV replicon luciferase reporter, 48 h; higher = more signal. (In general: A reporter such as luciferase makes a cellular process visible.)
Assay [3] deals with Left-right determination factor 2 (Homo sapiens) (UniProt O00292). As to the kind of experiment: small molecules binding LEFTY2 protein – biochemical, small-molecule microarray, 635 nm fluorescence scan, primary screen (AID 1110). As to conditions: higher = more signal.
For assay [4], the target named is Calmodulin-1 (Homo sapiens) (UniProt P0DP23). The assay can be described thus: small molecules binding calmodulin-1 with EGTA – biochemical, small-molecule microarray, Cy5-labelled CALM1, profiling panel (AID 1111).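 Further: labelled calmodulin applied in Tris saline Tween buffer holding calcium plus EGTA and DTT.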 As to conditions: Cy5-CALM1 binding fluorescence, higher = more signal.
For assay [5] the target is unchanged. As to the kind of experiment: small molecules binding Ca-loaded calmodulin-1 – biochemical, small-molecule microarray, Cy5-labelled CALM1, plus calcium, artefact control for SMM control-protein annotation, profiling panel (AID 1112).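 Further: score merges spot fluorescence with signal to noise from triplicate slides.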 The note with it: Cy5-CALM1 binding fluorescence, higher = more signal.
The nature of assay [6]: probe aWnt5a binding to arrayed compounds – biochemical, biotinylated probe, 635/667 nm fluorescence, primary screen (AID 1113).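 Further: score merges 667 nm fluorescence intensity with signal-to-noise per printed feature.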 As to conditions: small-molecule microarray, higher = more signal.
The nature of assay [7]: probe aShh binding to arrayed compounds – biochemical, biotinylated probe, 635/667 nm fluorescence, primary screen (AID 1114).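 Further: probe is biotin-labelled aShh protein from a stem cell growth factor screen; measures binding of labelled protein to compounds printed on the slide; score merges feature fluorescence at 667 nm with signal-to-noise.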 The note with it: small-molecule microarray, higher = more signal.
Assay [8] can be described thus: probe aNog binding to arrayed compounds – biochemical, biotinylated probe, 635/667 nm fluorescence, primary screen (AID 1115).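 Further: probe is biotinylated aNog protein used at 0.15 µg/mL for 1 h at 4 C; z-score combines 667 nm fluorescence of each spot with its signal to noise.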 As to conditions: small-molecule microarray, higher = more signal.
Assay [9] deals with Torsin-1A-interacting protein 1 (Homo sapiens) (UniProt Q5JTV8). As to the kind of experiment: compound microarray binding of lysate hLAP1 – cell lysate, small-molecule microarray, COS7 lysate, 635/667 nm fluorescence, primary screen (AID 1116). As to conditions: 635 nm fluorescence, higher = more signal.
Assay [10] addresses Alpha-bungarotoxin (Bungarus multicinctus) (UniProt P60615). As to the kind of experiment: compounds binding labelled alpha-BTX control protein – biochemical, small-molecule microarray, Alexa647 label, 635/667 nm fluorescence, artefact control for SMM control protein annotation, profiling panel (AID 1117). The note with it: alpha-BTX-A647 binding fluorescence, higher = more signal.

The target in another assay is Albumin (Bos taurus) (UniProt P02769). The assay can be described thus: compounds binding labelled BSA control protein – biochemical, small-molecule microarray, Alexa647 label, 635/667 nm fluorescence, artefact control for SMM control protein annotation, profiling panel (AID 1118).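 Further: score merges 667 nm emission intensity and signal-to-noise per printed compound spot.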 The note with it: BSA-A647 binding, fluorescence 635 nm, higher = more signal.
A short description of assay [11]: probe aXIP binding to arrayed compounds – biochemical, NeuroSMM set, 635/667 nm fluorescence, primary screen (AID 1119).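 Further: probe is the protein aXip251-270 applied at 1 µg/mL to compound-printed slides; binding of probe to printed compounds measured as 667 nm fluorescence plus signal to noise.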 The note with it: small-molecule microarray, higher = more signal, called active from +8 up or from −8 down.
A short description of assay [12]: probe aNOTCH3 binding on compound microarray – biochemical, small-molecule microarray, 635/667 nm fluorescence, primary screen (AID 1120).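 Further: probe is a biotin-tagged antibody raised against NOTCH3 rather than NOTCH3 protein; score merges spot fluorescence near 667 nm with spot signal to noise.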 As to conditions: higher = more signal.
Assay [13] in a line: probe aNOTCH2 binding on compound microarray – biochemical, small-molecule microarray, 635/667 nm fluorescence, primary screen (AID 1121).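 Further: score merges feature fluorescence read at 667 nm with its signal to noise.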 The note with it: higher = more signal.
Assay [14] deals with Carbonic anhydrase 2 (Homo sapiens) (UniProt P00918). As to the kind of experiment: compounds binding carbonic anhydrase 2 – biochemical, small-molecule microarray, Alexa647-labelled CAII, profiling panel (AID 1122). The note with it: CAII-A647 binding fluorescence, higher = more signal.
Assay [15] is described as follows: COS7 lysate on small-molecule microarray, probe aHis, 635 nm (AID 1123).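 Further: z-score combines 667nm fluorescence intensity with signal-to-noise per printed compound spot.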 As to conditions: COS7 cell lysate, fluorescence, higher = more signal.
The nature of assay [16]: probe aLAP1 signal on lysate-treated microarray – cell lysate, small-molecule microarray, COS7 lysate, primary screen (AID 1124).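 Further: lysate comes from COS7 cells expressing LAP1 and is applied at 0.3 µg/mL; score merges spot fluorescence near 667 nm with signal-to-noise over triplicate slides.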 The note with it: probe aLAP1, fluorescence, higher = more signal.
A further assay concerns Sam68 (KHDRBS1). The assay can be described thus: compounds binding KHDRBS1 protein – biochemical, small-molecule microarray, 635 nm fluorescence, primary screen (AID 1125).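 Further: score merges 667 nm channel intensity with signal to noise over triplicate slides.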 The note with it: higher = more signal.
For assay [17], the system named is Chordin-like protein 2 (CHRDL2). As to the kind of experiment: compounds binding chordin-like 2 – biochemical, small-molecule microarray, 635 nm fluorescence, primary screen (AID 1126).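 Further: printed compound slides probed with Chrdl2 protein at 4 µg/mL for 1 h at 4 C; score merges 667 nm emission intensity with signal to noise over three replicate slides.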 The note with it: fluorescence 635 nm, higher = more signal.
Assay [18] concerns the target Concanavalin-A (Canavalia ensiformis) (UniProt P02866). The assay can be described thus: compounds binding concanavalin A lectin – biochemical, small-molecule microarray, Alexa647 label, 635 nm, artefact control for SMM control protein annotation, primary screen (AID 1127).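 Further: z combines 667 nm emission intensity with signal-to-noise across three replicate slides.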 As to conditions: ConA-A647 binding fluorescence, higher = more signal.

Chain of Alpha-bungarotoxin (Bungarus multicinctus) (P60615 whole entry, looked up): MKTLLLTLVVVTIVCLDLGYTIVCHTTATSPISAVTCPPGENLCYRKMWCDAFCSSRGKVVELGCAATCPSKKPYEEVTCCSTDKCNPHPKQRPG
Chain of Albumin (Bos taurus) (P02769 whole entry, looked up): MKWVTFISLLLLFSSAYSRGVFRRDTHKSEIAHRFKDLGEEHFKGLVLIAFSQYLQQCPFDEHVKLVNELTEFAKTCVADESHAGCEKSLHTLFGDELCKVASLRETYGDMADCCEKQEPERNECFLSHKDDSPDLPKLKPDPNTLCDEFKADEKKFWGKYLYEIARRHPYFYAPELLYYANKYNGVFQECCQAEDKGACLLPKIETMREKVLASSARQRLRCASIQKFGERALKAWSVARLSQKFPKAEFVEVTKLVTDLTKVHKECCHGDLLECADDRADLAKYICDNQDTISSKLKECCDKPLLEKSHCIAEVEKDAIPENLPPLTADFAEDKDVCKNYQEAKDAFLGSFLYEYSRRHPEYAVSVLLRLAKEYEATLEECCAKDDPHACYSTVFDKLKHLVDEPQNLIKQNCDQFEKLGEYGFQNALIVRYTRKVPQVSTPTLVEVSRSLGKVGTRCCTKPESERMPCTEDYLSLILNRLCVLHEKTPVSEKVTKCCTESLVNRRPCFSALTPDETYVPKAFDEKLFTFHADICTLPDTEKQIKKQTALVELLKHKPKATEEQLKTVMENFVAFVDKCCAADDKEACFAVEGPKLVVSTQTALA
Chain of Torsin-1A-interacting protein 1 (Homo sapiens) (Q5JTV8 whole entry, looked up): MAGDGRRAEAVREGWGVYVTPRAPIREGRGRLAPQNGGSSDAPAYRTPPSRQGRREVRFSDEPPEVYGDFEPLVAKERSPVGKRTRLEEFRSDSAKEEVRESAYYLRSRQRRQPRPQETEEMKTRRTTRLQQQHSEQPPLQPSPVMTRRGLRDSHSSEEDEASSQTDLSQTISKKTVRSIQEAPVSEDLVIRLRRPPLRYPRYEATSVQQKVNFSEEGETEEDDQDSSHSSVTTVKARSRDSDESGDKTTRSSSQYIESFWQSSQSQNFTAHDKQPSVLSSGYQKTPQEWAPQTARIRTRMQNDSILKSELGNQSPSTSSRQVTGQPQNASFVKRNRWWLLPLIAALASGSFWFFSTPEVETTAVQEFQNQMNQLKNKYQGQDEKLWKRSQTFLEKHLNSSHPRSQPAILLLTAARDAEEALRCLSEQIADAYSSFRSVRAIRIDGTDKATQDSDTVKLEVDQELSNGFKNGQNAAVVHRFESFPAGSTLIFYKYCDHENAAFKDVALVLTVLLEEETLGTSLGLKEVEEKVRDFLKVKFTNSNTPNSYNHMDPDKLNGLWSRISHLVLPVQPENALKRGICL
Chain of Concanavalin-A (Canavalia ensiformis) (P02866 whole entry, looked up): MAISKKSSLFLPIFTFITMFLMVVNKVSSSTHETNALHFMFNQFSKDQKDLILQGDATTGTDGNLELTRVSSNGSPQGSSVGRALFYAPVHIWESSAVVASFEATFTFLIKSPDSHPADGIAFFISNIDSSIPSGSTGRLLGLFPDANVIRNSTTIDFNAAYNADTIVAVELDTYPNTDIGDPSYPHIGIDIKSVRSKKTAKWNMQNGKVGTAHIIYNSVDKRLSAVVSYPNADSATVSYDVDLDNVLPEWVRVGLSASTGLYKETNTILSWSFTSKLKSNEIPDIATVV
Chain of Left-right determination factor 2 (Homo sapiens) (O00292 whole entry, looked up): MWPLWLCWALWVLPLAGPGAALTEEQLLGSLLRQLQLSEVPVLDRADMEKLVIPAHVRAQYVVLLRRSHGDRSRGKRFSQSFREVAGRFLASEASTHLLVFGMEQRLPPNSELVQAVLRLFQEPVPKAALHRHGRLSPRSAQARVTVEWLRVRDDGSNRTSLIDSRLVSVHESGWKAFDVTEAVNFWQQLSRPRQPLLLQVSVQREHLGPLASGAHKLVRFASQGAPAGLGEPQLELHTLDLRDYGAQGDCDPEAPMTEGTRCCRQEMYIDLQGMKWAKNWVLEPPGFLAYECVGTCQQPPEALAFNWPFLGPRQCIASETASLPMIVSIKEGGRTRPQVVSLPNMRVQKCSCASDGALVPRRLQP

Take `COC(=O)c1ccc(OC)c(/C=C\CC(OC(C)=O)c2ccccc2)c1` (stereo not given): the composite z-score is -0.5 in assay [1]; 0.374 in assay [3]; 0.461 in assay [4]; 0.193 in assay [5]; -0.237 in assay [6]; 0.0668 in assay [7]. In addition, the composite z-score in assay [8] was -0.397; in assay [9], -0.129; in [10], 0.808; in the assay with Albumin (Bos taurus) it was 0.652; in assay [12], -0.276; in assay [13] it was -0.149. In addition, the composite z-score in [14] was 0.971; in assay [15], 0.718; in assay [16], -0.0984; with Sam68 (KHDRBS1), -0.215; in assay [17], 1.1; in [18], 1.15. Further, the z-score in assay [2] is -1.14. In addition, in assay [11], the composite Z-score was -0.192 (inactive).

As to `CC(C)C(=C=CC[C@H](O)c1ccccc1OCCO)C[C@H](O)c1ccccn1`, the composite z-score in assay [1] is 0.143; in assay [3], 0.64; in [4], -0.227; in [5], -0.253; in assay [6] it was -0.0607; in assay [7], -0.2. Also, the composite z-score in assay [8] is 0.381; in assay [9], 0.94; in [10] it was 1.38; in the assay with Albumin (Bos taurus) it was 0.161; in assay [12], 0.395; in assay [13] it was -0.0488. In addition, the composite z-score in [14] is 0.632; in assay [15], 0.559; in assay [16], 1.61; with Sam68 (KHDRBS1), 0.861; in assay [17], -0.161; in assay [18] it was -0.0625. Moreover, in assay [2], the z-score was -0.493. The composite Z-score in assay [11] is 0.41 (inactive).

For `C=CCC(OC(C)=O)[C@@H]1[C@@H](N(Cc2cc3ccccc3o2)C(=O)c2ccc(C)cc2)c2cc(OCCCO)ccc2N1C(=O)c1ccc2ccccc2c1` (stereo not given in full), the composite z-score was 0.0468 in [1]; 0.161 in [3]; -0.0375 in assay [4]; 0.37 in [5]; -0.0644 in assay [6]; 0.313 in [7]. The composite z-score is -0.314 in assay [8]; 0.189 in [9]; -0.298 in [10]; 0.767 in the assay with Albumin (Bos taurus); 0.0259 in assay [12]; -0.101 in [13]. Also, the composite z-score in [14] was 0.0486; in assay [15], 0.605; in assay [16], -0.069; with Sam68 (KHDRBS1) it was -0.0437; in [17], 0.157; in assay [18] it was -0.309. The z-score in [2] is -0.274. Besides, the composite Z-score in [11] was 0.698 (inactive).

As to `CN1C=C(C(=O)OCCS(C)(=O)=O)C(C(=O)OCCS(C)(=O)=O)=CC(CCCO)=CC1C1CC1` (stereo not given), the composite z-score is 0.117 in assay [1]; -0.0097 in [3]; 0.0991 in assay [4]; -0.0416 in assay [5]; -0.126 in assay [6]; 0.0434 in assay [7]. The composite z-score in assay [8] was 0.257; in assay [9], -0.116; in assay [10], 0.198; with Albumin (Bos taurus), 0.846; in assay [12], -0.0613; in [13], -0.108. Also, the composite z-score in [14] is 0.826; in assay [15] it was 0.606; in assay [16], -0.0075; with Sam68 (KHDRBS1), -0.0704; in assay [17], -0.705; in assay [18], 0.183. This compound registered a z-score in assay [2] of -0.552. In addition, the composite Z-score in assay [11] was -0.561 (inactive).

`Cc1cc(C)cc(N2C(=O)CS(=O)(=O)C2c2cccc([N+](=O)[O-])c2)c1` (stereo not given): the composite z-score in assay [1] is -0.489; in assay [3], 0.39; in assay [4] it was 1.47; in [5] it was 0.395; in assay [6], -0.15; in [7], 0.108. In addition, the composite z-score in [8] is 0.549; in assay [9], 1.23; in assay [10], 1.25; with Albumin (Bos taurus), 0.785; in assay [12], 0.799; in [13] it was 0.189. Also, the composite z-score in assay [14] stood at 0.547; in assay [15], 1.73; in [16] it was 1.36; in the assay on Sam68 (KHDRBS1), 0.828; in [17], 0.433; in [18] it was 0.989. In [2], the z-score is -0.0865. Further, the composite Z-score in [11] was 1.97 (inactive).

(Values after PubChem BioAssay.)
